# Results filed as inconclusive are left out. Where a call stands in place of a potency, no number is given. A number with no mark means an inactive call. Activity calls are given as the source filed them. Calls follow the shape of the dose curve; as a rule, active = well fitted curve in the direction sought with a large enough effect; inconclusive = small, poorly fitted or top-dose-only effect, or another doubt; inactive = no such curve, though single readings can be large; an effect the other way counts as inactive or inconclusive.
# Assays:
# [1] = target: Rap guanine nucleotide exchange factor 3 (Homo sapiens) (UniProt O95398); experiment: Confirmatory qHTS for antagonist of cAMP-regulated guanine nucleotide exchange factor 3 (EPAC1) (AID 1645880); also: nearly all actives have a fitted effect of over 55% in size; also: potency is read from the fitted curve at half-maximal effect
# Method in brief: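 Released BODIPY-GDP fluoresces less than Rap1-bound BODIPY-GDP; the signal is followed at 480/540 nm at 5-min intervals over 30 min, after 5 min at room temperature. Reactions contain 100 nM EPAC1, 250 nM RAP1B-BODIPY-GDP and 50 uM GDP; results are normalized to ATA and DMSO.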
# [2] = target: Rap guanine nucleotide exchange factor 3 (Homo sapiens) (UniProt O95398); experiment: Confirmatory qHTS for agonist of cAMP-regulated guanine nucleotide exchange factor 3 (EPAC1) (AID 1645881); also: nearly all actives have a fitted effect of over 75% in size; also: potency is read from the fitted curve at half-maximal effect;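 as to activation: EPAC1 catalysed release of BODIPY-GDP from Rap1B seen as fluorescence loss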
# [3] = target: Rap guanine nucleotide exchange factor 4 (Homo sapiens) (UniProt Q8WZA2); experiment: Confirmatory qHTS for agonist of cAMP-regulated guanine nucleotide exchange factor 4 (EPAC2) (AID 1645884);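 also: nucleotide exchange releases bodipy-GDP from Rap1 and this lowers its fluorescence; nearly all actives have a fitted effect of over 65% in size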; also: potency is read from the fitted curve at half-maximal effect
# [4] = target: Rap guanine nucleotide exchange factor 4 (Homo sapiens) (UniProt Q8WZA2); experiment: Confirmatory qHTS for antagonist of cAMP-regulated guanine nucleotide exchange factor 4 (EPAC2) (AID 1645885); also: nearly all actives have a fitted effect of over 25% in size; also: potency is read from the fitted curve at half-maximal effect
# [5] = target: Rap guanine nucleotide exchange factor 3 (Homo sapiens) (UniProt O95398); experiment: Counterscreen qHTS for antagonist of cAMP-regulated guanine nucleotide exchange factor 3 (EPAC1) (AID 1645888)
# Method in brief: (§1)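 Measured: fluorescence of BODIPY-GDP bound to Rap1B, which falls as exchange proceeds. Conditions include 50 uM competing GDP, 5 and 30 min reads, and a later cAMP challenge for antagonist detection.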
# [6] = target: Rap guanine nucleotide exchange factor 3 (Homo sapiens) (UniProt O95398); experiment: Counterscreen qHTS for agonist of cAMP-regulated guanine nucleotide exchange factor 3 (EPAC1) (AID 1645889); also: nearly all actives have a fitted effect of over 40% in size; also: potency is read from the fitted curve at half-maximal effect
# Method in brief: as §1
# Rap guanine nucleotide exchange factor 3 (Homo sapiens), sequence (O95398 whole entry, looked up): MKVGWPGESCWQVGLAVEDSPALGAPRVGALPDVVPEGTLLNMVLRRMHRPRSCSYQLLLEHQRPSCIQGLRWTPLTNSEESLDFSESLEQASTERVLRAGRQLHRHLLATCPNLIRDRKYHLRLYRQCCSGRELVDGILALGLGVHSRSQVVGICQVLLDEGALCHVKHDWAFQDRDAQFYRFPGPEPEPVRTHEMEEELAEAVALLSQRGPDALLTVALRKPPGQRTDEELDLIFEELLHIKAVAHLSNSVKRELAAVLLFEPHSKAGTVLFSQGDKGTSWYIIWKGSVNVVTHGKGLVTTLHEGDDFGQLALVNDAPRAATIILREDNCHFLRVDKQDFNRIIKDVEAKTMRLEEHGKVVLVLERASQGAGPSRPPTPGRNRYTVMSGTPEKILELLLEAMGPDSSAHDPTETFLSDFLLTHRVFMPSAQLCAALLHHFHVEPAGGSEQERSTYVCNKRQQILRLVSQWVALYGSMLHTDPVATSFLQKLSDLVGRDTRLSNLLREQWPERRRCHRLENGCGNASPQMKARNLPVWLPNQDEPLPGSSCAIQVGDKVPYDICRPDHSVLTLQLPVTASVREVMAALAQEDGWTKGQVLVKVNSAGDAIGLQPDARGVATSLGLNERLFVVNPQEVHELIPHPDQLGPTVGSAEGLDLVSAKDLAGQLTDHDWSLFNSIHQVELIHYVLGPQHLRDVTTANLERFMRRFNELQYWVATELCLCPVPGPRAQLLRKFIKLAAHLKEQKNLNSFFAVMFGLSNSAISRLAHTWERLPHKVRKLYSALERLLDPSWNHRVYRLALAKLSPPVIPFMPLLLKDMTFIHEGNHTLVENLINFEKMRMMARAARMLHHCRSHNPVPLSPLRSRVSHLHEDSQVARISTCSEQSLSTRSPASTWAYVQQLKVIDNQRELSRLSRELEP
# Rap guanine nucleotide exchange factor 4 (Homo sapiens), sequence (Q8WZA2 whole entry, looked up): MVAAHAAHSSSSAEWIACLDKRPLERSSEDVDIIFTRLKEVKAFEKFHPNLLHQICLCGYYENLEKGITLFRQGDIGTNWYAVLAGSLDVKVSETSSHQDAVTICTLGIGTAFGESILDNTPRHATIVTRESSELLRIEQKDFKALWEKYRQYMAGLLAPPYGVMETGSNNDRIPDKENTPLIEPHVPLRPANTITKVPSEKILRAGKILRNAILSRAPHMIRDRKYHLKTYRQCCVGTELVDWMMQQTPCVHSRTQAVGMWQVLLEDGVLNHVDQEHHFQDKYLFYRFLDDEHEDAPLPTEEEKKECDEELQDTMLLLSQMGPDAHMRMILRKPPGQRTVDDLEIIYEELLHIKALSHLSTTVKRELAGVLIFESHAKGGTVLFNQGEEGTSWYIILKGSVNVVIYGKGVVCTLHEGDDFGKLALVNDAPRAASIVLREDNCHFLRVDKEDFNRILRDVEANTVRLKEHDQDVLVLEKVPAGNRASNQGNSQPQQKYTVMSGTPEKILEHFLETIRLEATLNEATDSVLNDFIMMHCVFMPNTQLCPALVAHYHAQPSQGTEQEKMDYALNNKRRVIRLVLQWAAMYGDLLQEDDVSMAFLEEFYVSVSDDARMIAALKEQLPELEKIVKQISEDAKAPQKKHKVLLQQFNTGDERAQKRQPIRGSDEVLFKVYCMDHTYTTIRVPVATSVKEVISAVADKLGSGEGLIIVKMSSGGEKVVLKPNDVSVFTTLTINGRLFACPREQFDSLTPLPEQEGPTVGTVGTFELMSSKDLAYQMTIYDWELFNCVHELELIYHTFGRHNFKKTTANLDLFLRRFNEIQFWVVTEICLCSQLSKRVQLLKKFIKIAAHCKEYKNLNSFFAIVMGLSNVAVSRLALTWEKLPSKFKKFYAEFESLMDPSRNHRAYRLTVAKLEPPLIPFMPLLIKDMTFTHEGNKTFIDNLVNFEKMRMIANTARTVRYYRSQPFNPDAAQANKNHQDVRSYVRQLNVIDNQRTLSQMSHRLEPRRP
Structure (SMILES),Potency [1],Potency [2],Potency [3],Potency [4],Potency [5],Potency [6],activation [3],"activity change, negative = inhibition [5]",activation [6]
CCSc1nnc(NC(=O)C2CCN(S(=O)(=O)c3ccccc3C(F)(F)F)CC2)s1,inactive,inactive,inactive,inactive,inactive,–,–,–,–
COc1cc(CC(=O)Nc2ccccc2N2CCCCC2)cc(OC)c1OC,inactive,inactive,inactive,inactive,inactive,inactive,–,–,–
Cc1cc(NCc2ccco2)n2c(nc3ccccc32)c1C#N,inactive,inactive,inactive,inactive,inactive,inactive,–,–,–
COc1cccc(NC(=O)Cn2cc(C(=O)C3CC3)c3ccccc32)c1,inactive,inactive,inactive,inactive,inactive,–,–,–,–
Cc1onc(-c2c(F)cccc2Cl)c1C(=O)OCC(=O)N(C)c1ccccc1,inactive,inactive,–,inactive,–,–,"4.47% [at 17.1 µM, percent relative to cAMP agonist control]",-6.38% [at 30.8 µM],12.2% [at 30.8 µM]
COC(=O)c1c(NC(=O)c2c(OC)cccc2OC)sc2c1CCCC2,inactive,inactive,inactive,inactive,inactive,–,–,–,–
O=C(NCCS(=O)(=O)N1CCN(c2cccc(Cl)c2)CC1)c1ccc2c(c1)OCO2,inactive,inactive,inactive,inactive,inactive,inactive,–,–,–
C[C@H]1CN([C@@H](C)CO)C(=O)c2cccc(NS(=O)(=O)c3ccc(Cl)cc3)c2O[C@@H]1CN(C)CC1CCCCC1,inactive,inactive,–,inactive,–,–,"0% [at 17.1 µM, percent relative to cAMP agonist control]",0.127% [at 30.8 µM],–
COc1ccc(CCNC(=O)c2c(C)nn(-c3ccc(F)cc3)c2-n2cccc2)cc1OC,inactive,inactive,inactive,inactive,inactive,inactive,–,–,–
Cc1csc(SCC(=O)NC23CC4CC(CC(C4)C2)C3)n1,inactive,inactive,–,inactive,–,–,"1.39% [at 17.1 µM, percent relative to cAMP agonist control]",-23.6% [at 30.8 µM],22.6% [at 30.8 µM]
O=C(N/N=C/c1c(O)n(-c2ccccc2Cl)c(=O)c2ccccc12)c1cccnc1,3.38 µM (active),inactive,inactive,inactive,inactive,inactive,–,–,–
Cc1ccc(NC(=O)CSc2ncn[nH]2)cc1C,inactive,inactive,inactive,inactive,inactive,inactive,–,–,–
COC(=O)C(CC(=O)c1ccc(C)cc1)n1cccn1 (centres undefined),inactive,inactive,inactive,inactive,inactive,inactive,–,–,–
COc1ccccc1OCC(=O)Nc1cccc(S(=O)(=O)NC2=NCCCCC2)c1,inactive,inactive,inactive,inactive,inactive,inactive,–,–,–
O=C(/C=C/c1ccc([N+](=O)[O-])cc1)Nc1cccc(C(=O)Nc2ccccc2C(=O)O)c1,22.4 µM (active),inactive,–,inactive,–,–,"-2.89% [at 17.1 µM, percent relative to cAMP agonist control]",0.771% [at 30.8 µM],4.73% [at 30.8 µM]
CCCNC(=O)C1CCN(S(=O)(=O)c2ccc3[nH]c(=O)ccc3c2)CC1,inactive,inactive,inactive,inactive,inactive,inactive,–,–,–
Cc1cc(/C=N/NC(N)=S)c(O)c(/C=N/NC(N)=S)c1,inactive,44.7 µM (active),50.1 µM (active),inactive,inactive,6.31 µM (active),–,–,–
c1ccc(-c2nnc3sc(CN4CCC5(CC4)OCCO5)cn23)cc1,inactive,inactive,inactive,inactive,inactive,inactive,–,–,–
CCCCC(=O)Nc1cccc(NC(=O)c2ccccc2Br)c1,inactive,inactive,inactive,inactive,inactive,inactive,–,–,–
CCOc1cc(/C=N/Nc2nc(-c3cccs3)c(NC(C)=O)s2)ccc1O,inactive,inactive,inactive,inactive,inactive,inactive,–,–,–
O=C(Cn1cnc2scc(-c3cccc([N+](=O)[O-])c3)c2c1=O)NCc1ccco1,37.9 µM (active),inactive,inactive,inactive,inactive,inactive,–,–,–
O=C(Nc1ccc(F)cc1F)C1CCN(c2ncccn2)CC1,inactive,inactive,inactive,inactive,inactive,inactive,–,–,–

Structure (SMILES),Potency [1],Potency [2],Potency [3],Potency [4],Potency [5],Potency [6],activation [3],"activity change, negative = inhibition [5]",activation [6]
Cc1ccc2c(c1)c(/C=C/c1cc[n+](C)cc1)c(C)n2C,inactive,100 µM (active),100 µM (active),inactive,inactive,8.91 µM (active),–,–,–
COc1ccc(C(C)=O)cc1COc1ccc(F)cc1,inactive,inactive,–,inactive,–,–,"4.69% [at 17.1 µM, percent relative to cAMP agonist control]",5.38% [at 30.8 µM],4.32% [at 30.8 µM]
CC(=O)N1c2ccc(S(=O)(=O)NCCc3ccccc3)cc2CC1C (centres undefined),inactive,inactive,inactive,inactive,inactive,inactive,–,–,–
Cc1ccc(Cl)cc1NC(=O)C(C)n1nc(-c2ccccc2)ccc1=O (centres undefined),inactive,inactive,inactive,inactive,inactive,inactive,–,–,–
Cc1nnc(N/N=C\c2ccc(-c3ccccc3[N+](=O)[O-])o2)n1N,inactive,inactive,–,inactive,–,–,"4.31% [at 17.1 µM, percent relative to cAMP agonist control]",7.63% [at 30.8 µM],36.2% [at 30.8 µM]
CCOc1c(O)ccc(/C=C2\SC(=S)NC2=O)c1[N+](=O)[O-],37.9 µM (active),inactive,inactive,inactive,inactive,inactive,–,–,–
CCOC(=O)c1ccc(N2C(=O)c3[nH]nc(-c4ccc(OCC)cc4)c3C2c2cccs2)cc1 (centres undefined),inactive,inactive,inactive,inactive,inactive,inactive,–,–,–
CN(C)c1ccc(/C=C/C(=O)c2ccc3c(c2)OCO3)cc1,inactive,112 µM (active),112 µM (active),37.9 µM (active),inactive,79.4 µM (active),–,–,–
CC(=O)C1=C(c2ccc(C)cc2)N(C(C)=O)n2c(nnc2C2CCCCC2)S1,inactive,inactive,inactive,inactive,inactive,inactive,–,–,–
CCN(CC)c1ccc2oc(=O)c(C)nc2c1,inactive,100 µM (active),100 µM (active),75.7 µM (active),inactive,39.8 µM (active),–,–,–
O=C1NN(c2cccc(Br)c2)C(=O)/C1=C\c1ccccc1,33.8 µM (active),inactive,inactive,inactive,inactive,inactive,–,–,–
Cc1ccc(S(=O)(=O)N2[C@@H](c3ccc(Cl)cc3)C(C(=O)O)=CC[C@H]2c2ccc(C(C)C)cc2)cc1,42.6 µM (active),inactive,inactive,inactive,inactive,inactive,–,–,–
O=C(O)C(c1ccccc1)N1C(=O)/C(=C\c2ccc(O)c(O)c2)SC1=S (centres undefined),6.75 µM (active),inactive,inactive,21.3 µM (active),inactive,inactive,–,–,–
C/C(=N\NC(=O)c1cc(-c2cccc([N+](=O)[O-])c2)n[nH]1)c1ccccc1O,26.9 µM (active),inactive,inactive,inactive,inactive,inactive,–,–,–
Cc1noc(C)c1CSc1ncnc2sc(C)c(C)c12,inactive,inactive,inactive,inactive,inactive,inactive,–,–,–
CCOc1ccc(NC(=O)CN(C)C(=O)c2ccccc2SCc2c(C)noc2C)cc1OCC,inactive,inactive,–,inactive,–,–,"1.53% [at 17.1 µM, percent relative to cAMP agonist control]",-10.4% [at 30.8 µM],18% [at 30.8 µM]
COC(=O)c1ccc(N2C(=O)CC(N3CCOCC3)C2=O)cc1 (centres undefined),inactive,inactive,–,inactive,–,–,"8.32% [at 17.1 µM, percent relative to cAMP agonist control]",6.34% [at 30.8 µM],10.6% [at 30.8 µM]
Cc1nn(CC(=O)N(C)C2CCS(=O)(=O)C2)c(C)c1[N+](=O)[O-] (centres undefined),inactive,inactive,–,inactive,–,–,"2.8% [at 17.1 µM, percent relative to cAMP agonist control]",-13.2% [at 30.8 µM],30.9% [at 30.8 µM]
CCn1c(CNC(=O)COC)nc2ccccc21,inactive,inactive,–,inactive,–,–,"3.77% [at 17.1 µM, percent relative to cAMP agonist control]",-4.31% [at 30.8 µM],4.54% [at 30.8 µM]
CCCc1nc2ccccc2c(=O)n1/N=C/c1ccccc1O,37.9 µM (active),inactive,inactive,inactive,inactive,inactive,–,–,–
CC1(C)CC[C@]2(C(=O)n3ccnc3)CC[C@]3(C)[C@H](C(=O)C=C4[C@@]5(C)C=C(C#N)C(=O)C(C)(C)[C@@H]5CC[C@]43C)[C@@H]2C1,14.1 µM (active),inactive,–,inactive,–,–,"-11.4% [at 17.1 µM, percent relative to cAMP agonist control]",-3.92% [at 30.8 µM],18.4% [at 30.8 µM]
